The entries come from a sample that favours hits as a whole.
Giardia FBPA inh: qHTS Assay for Inhibitors of Fructose-1,6-bisphosphate Aldolase from Giardia Lamblia; purified Giardia FBPA; 290,000 tested, 0.71% active; Potency, µM (titrated, usually from 59.6 µM), actives largely listed as inhibitors; further: nearly all actives have a fitted effect of over 55% in size
Target sequence (A8B2U2 whole entry, looked up): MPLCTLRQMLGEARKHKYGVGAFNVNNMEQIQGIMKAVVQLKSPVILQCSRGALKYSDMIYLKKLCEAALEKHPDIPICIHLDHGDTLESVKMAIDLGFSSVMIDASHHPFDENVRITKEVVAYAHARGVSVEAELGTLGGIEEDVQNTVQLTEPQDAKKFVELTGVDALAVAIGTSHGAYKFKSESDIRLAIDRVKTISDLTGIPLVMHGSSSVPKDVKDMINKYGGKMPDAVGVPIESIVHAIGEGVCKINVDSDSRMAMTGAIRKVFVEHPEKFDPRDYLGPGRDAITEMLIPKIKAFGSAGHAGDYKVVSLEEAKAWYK
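40 nM FBPA preincubated 10 min at RT with compound (up to 57.5 uM final), then substrate plus GAPDH/TPI/NAD/arsenate coupling and diaphorase/resazurin added. Fluorescence read after 20 min at RT, 525/598 nm.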
RE007 growth inh: qHTS Assay for Inhibitors of the HIV-1 protein Vpr. S. pombe RE007 Vpr strain, BacTiter-Glo ATP luminescence, 24 h. Potency, µM (highest dose often 92.2 µM), usual class: inhibitors. 360,000 tested, 0.21% active. AID 651644, 2012; active means well fitted falling curve with a large enough effect; further: nearly all actives have a fitted effect of over 50% in size
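Fission yeast strain RE007, carrying one chromosomally integrated HIV-1 vpr copy, was seeded at OD 0.01 in PMG+AL medium with 23 nL pinned compound. After 24 h at 30 °C and 99% humidity, viability was read by BacTiter-Glo luminescence.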
LmPK inhibitor: qHTS Assay for Inhibitors of Leishmania Mexicana Pyruvate Kinase (LmPK); 290,000 tested, 0.37% active; Potency, µM (highest dose often 57.5 µM), actives largely listed as inhibitors; purified LmPK, Kinase-Glo ATP luminescence, 1 h; Q27686
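qHTS format; LmPK 0.1 nM; substrates PEP 0.5 mM and ADP 0.1 mM. One-hour room-temperature incubation, then coupled luciferase luminescence; 0.5 nM enzyme wells mark activation.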
CHX counter: Cycloheximide Counterscreen for Small Molecule Inhibitors of Shiga Toxin | cell reporter, cycloheximide protein synthesis inhibition counterscreen | max response, % | 300,000 tested, 12% active | AID 2314, 2010; in the data active means max response mostly above about 13%, no sharp cut-off; inactive means mostly below about 14%; further: read at 38.3 µM for the half of the compounds with a filed dose
Shiga inhibitor: A qHTS for Small Molecule Inhibitors of Shiga Toxin; Vero cells, Shiga toxin protein synthesis inhibition reporter; inhibition, % at 38.7 µM; 290,000 tested, 9.2% active; AID 2315, 2010; in the data active means inhibition mostly above about 28%, no sharp cut-off; inactive means mostly below about 43%
TbPYK inhibitor: qHTS of Trypanosoma Brucei Inhibitors | TbPYK enzyme, Kinase-Glo Plus ATP luminescence, 45 min | AID 624173, 2012 | Potency, µM (series often up to 76.8 µM), actives largely listed as inhibitors | 410,000 tested, 0.12% active; further: nearly all actives have a fitted effect of over 50% in size
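Glycolytic pyruvate kinase of T. brucei was incubated with substrate, test compound and 130 uM ADP for 45 minutes at room temperature. Luminescent Kinase-Glo Plus signal was measured after 10 minutes.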
A number is an active result; [ ] = remark or other dose. Unless noted, the call rests on the fitted dose curve; in most records, active means well fitted curve in the direction sought with a large enough effect; inconclusive means small, poorly fitted or top-dose-only effect, or another doubt; inactive means no such curve, though single readings can be large; an effect the other way counts as inactive or inconclusive.

Screening CCc1ccc(CNCc2cccs2)cc1 returned Giardia FBPA inh inactive, RE007 growth inh inactive, LmPK inhibitor inactive, CHX counter 29, Shiga inhibitor 55 and TbPYK inhibitor inactive.
`Cc1ccc(Nc2ncnc(N)n2)cc1C` gave Giardia FBPA inh inactive, RE007 growth inh inactive, LmPK inhibitor inactive, CHX counter 25.8, Shiga inhibitor 50.0 and TbPYK inhibitor inactive.
For Cc1ccc(C2NC(=O)c3c(sc4c3CCN(C)C4)N2)s1 (configuration not stated) the results were Giardia FBPA inh inconclusive, RE007 growth inh inactive, LmPK inhibitor inactive, CHX counter 33, Shiga inhibitor 67 and TbPYK inhibitor inactive.
`Cc1cc(N2CCCCC2)n2ncc(-c3ccccc3)c2n1` gave Giardia FBPA inh inactive, RE007 growth inh inactive, LmPK inhibitor inactive, CHX counter 60, Shiga inhibitor inactive and TbPYK inhibitor inactive.
For Nc1nc(CCOc2ccc(F)cc2)cs1 the results were Giardia FBPA inh inactive, RE007 growth inh inactive, LmPK inhibitor inactive[11.5 µM], CHX counter 33, Shiga inhibitor 154 and TbPYK inhibitor inactive.
For Cn1c(SCc2nc3ccccc3[nH]2)nnc1-c1ccccn1 the results were Giardia FBPA inh inactive, RE007 growth inh inactive, LmPK inhibitor inactive, CHX counter inactive, Shiga inhibitor inactive and TbPYK inhibitor inactive.
CCCCN(CCCC)CCCNC(=O)c1cc(-c2ccc(Cl)s2)nc2ccccc12 was read as TbPYK inhibitor inactive.
COC(=O)CSc1nnc(-c2sc3ccccc3c2Cl)o1 was read as Giardia FBPA inh inactive, RE007 growth inh inactive, LmPK inhibitor inactive, CHX counter inactive, Shiga inhibitor inactive and TbPYK inhibitor inactive.
`O=C(CCC1N=C2c3ccccc3N=C(SCc3ccc(Cl)cc3)N2C1=O)NC1CCCCC1` (configuration not stated) gave TbPYK inhibitor inactive.
For O=C(NCc1ccc(F)cc1)C(=O)c1cn(CC(=O)N2CCCC2)c2ccccc12 the results were RE007 growth inh inactive, LmPK inhibitor inactive, CHX counter inactive, Shiga inhibitor inactive and TbPYK inhibitor inactive.
For C/C(=N\N1CCN(c2ccccc2)CC1)c1ccncc1 the results were Giardia FBPA inh inactive, RE007 growth inh inactive, LmPK inhibitor inactive, CHX counter 22, Shiga inhibitor 46 and TbPYK inhibitor inactive.
Fc1ccc(-c2ccc(CNCc3ccccn3)o2)cc1 was read as Giardia FBPA inh inactive, RE007 growth inh inactive, LmPK inhibitor inactive, CHX counter 25 and TbPYK inhibitor inactive.
Screening CCC(=O)Nc1ccc(NC(=O)c2ccccc2)nc1 returned Giardia FBPA inh inactive, RE007 growth inh inactive, LmPK inhibitor inconclusive, CHX counter 25, Shiga inhibitor 70 and TbPYK inhibitor inactive.
Screening Cc1ccc(Nc2cc(C)nc(-c3ccccc3O)n2)cc1 returned Giardia FBPA inh inactive, RE007 growth inh inactive, LmPK inhibitor inactive, CHX counter 28.9, Shiga inhibitor 94.6 and TbPYK inhibitor inactive.
For O=C(NCc1ccccn1)c1ccc(N2CCCC2=O)cc1 the results were Giardia FBPA inh inactive, RE007 growth inh inactive, LmPK inhibitor inactive, CHX counter 23.5, Shiga inhibitor inactive and TbPYK inhibitor inactive.
For CCCCc1nn2c(=O)cc(COC(=O)c3ccccc3NC(=O)c3ccccc3OC)nc2s1 the results were TbPYK inhibitor inactive.
C/C(=N\NC(=O)c1ccoc1C)c1ccc(Cl)s1 was read as Giardia FBPA inh inactive, RE007 growth inh inactive, LmPK inhibitor inactive, CHX counter 41, Shiga inhibitor 87 and TbPYK inhibitor inactive.
For CC1CN=C(N(Cc2ccccc2)C(=O)Nc2ccccc2)S1 (configuration not stated) the results were Giardia FBPA inh inactive, RE007 growth inh inconclusive, LmPK inhibitor inactive, CHX counter inactive, Shiga inhibitor inactive and TbPYK inhibitor inactive.
For CCC(=O)N1c2ccccc2CC1C(=O)NCCCN1CCN(c2cccc(Cl)c2)CC1 (configuration not stated) the results were TbPYK inhibitor inactive.
CCCOc1ccc(C(=O)c2nc3c(n2O)CCCC3)cc1 was read as Giardia FBPA inh inactive, RE007 growth inh inactive[3.69 µM], LmPK inhibitor inactive, CHX counter inactive and Shiga inhibitor 50.

Screening results: PubChem BioAssay, National Center for Advancing Translational Sciences (NCATS)
